KB-3-1 cytotox – KB-3-1 parental cell cytotoxicity; KB-3-1 viability, CellTiter-Glo ATP luminescence, 72 h; Potency, µM (highest dose often 46.1 µM), usual class: cytotoxic; hit rate 1.4% among 400,000; AID 1347075; note: nearly all actives have a fitted effect of over 60% in size
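Parental KB-3-1 adenocarcinoma cells in phenol-red-free DMEM with 10% FBS were pin-treated with compounds at several concentrations, incubated 72 h at 37 °C, and viability read by CellTiter-Glo luminescence; concentration-effect curves were fitted after normalization.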
HT1080-NT tox – kills 2HG-producing HT-1080-NT fibrosarcoma cells; HT-1080-NT fibrosarcoma viability, CellTiter-Glo ATP luminescence, 48 h; AID 686970; Potency, µM (series often up to 46.1 µM), for inactives: top-dose activity, negative = less viability, usual class: cytotoxic; hit rate 1.6% among 360,000;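 note: NT is the 2HG producing partner of a matched IDH1 knockdown line; 0% = DMSO-treated cells and -100% = media-only wells without cells; nearly all actives have a fitted effect of over 55% in size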
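Viability of the 2HG-overproducing fibrosarcoma line after 48 hours of compound exposure at 37 degrees C was determined by luminescence with CellTiter-Glo, and concentration-effect curves were then fitted and categorized.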
KB-V1 MDR tox – kills drug-selected multidrug resistant KB-V1 cells. KB-V1 MDR cells viability, CellTiter-Glo, 72 h. Potency, µM (series often up to 46.1 µM), hits mostly cytotoxic. hit rate 3.4% among 400,000. AID 1347076; note: nearly all actives have a fitted effect of over 60% in size
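Cytotoxicity via CellTiter-Glo luminescence after 72 h compound exposure at 37 degrees C. Cells: drug-selected KB-V1 line, DMEM phenol-red free plus 10% FBS. Compounds tested at multiple concentrations; normalized data fitted to concentration-effect curves.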
HT1080 IDH1KD tx – toxicity to HT-1080 IDH1 knockdown cells (counter line) | Potency, µM (doses to about 46.1 µM), for the others: at the highest dose activity, negative = toxicity, usual class: cytotoxic | HT-1080 IDH1 knockdown viability, ATP luminescence, 48 h | hit rate 2% among 360,000 | AID 686971;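 note: 0% = DMSO wells and -100% = cell-free medium wells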
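Cytotoxicity counter-line: IDH1KD HT-1080, 48 h, CellTiter-Glo. Curves classed by r2, magnitude and activity.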
* hit, by the source's call; i = inactive; ? = inconclusive; . = no result given. Sampled rows, rich in hits. Any-hit rate of the full collection: about 5.7%. Calls come from the whole dose curve; as a rule, active = well fitted curve in the direction sought with a large enough effect; inconclusive = small, poorly fitted or top-dose-only effect, or another doubt; inactive = no such curve, though single readings can be large; an effect the other way counts as inactive or inconclusive. Unless noted, % is set by controls: 0 for no effect and ±100 for the full control effect; potency is the fitted concentration of half-maximal effect.

SMILES | KB-3-1 cytotox | HT1080-NT tox | KB-V1 MDR tox | HT1080 IDH1KD tx
Cc1c(C(=O)N2CCN(CCc3ccccc3)CC2)oc2ccccc12 | i | 0.7% | 13µM* | -7.4%
O=C(Nc1cccc(Cl)c1)C1CCCN(c2nn3cc(-c4ccc(F)cc4)nc3s2)C1 (configuration not stated) | i | . | ? | .
O=C(CCCC(=O)N1CCN(c2ccc([N+](=O)[O-])cc2)CC1)c1ccccc1 | i | 0.9% | ? | -1.5%
O=C(CSc1ccccc1)N1CCN(C(=O)c2ccco2)CC1 | i | 19.9% | i | 9.8%
O=C(c1ccccc1NS(=O)(=O)c1ccccc1)N1CCCCCC1 | i | -5.4% | ? | -7.5%
CCOC(=O)/C=c1\s/c(=C\c2c(OCC)ccc3ccccc23)c(=O)n1CC(=O)NCC1CCCO1 (configuration not stated) | ? | -19.4% | ? | ?
CCOC(=O)c1cnc(-n2nc(C)cc2C)nc1NNc1nc(-c2ccccc2)cc(-c2ccccc2)n1 | 25.9µM* | ? | ? | ?
CC1CCN(Cc2c(C(=O)N/N=C/c3ccccc3O)nnn2-c2nonc2N)CC1 | 5.17µM* | ? | ? | 5.17µM*
CCOC(=O)c1cnc(-n2nc(C)cc2C)nc1N(CC)CC | i | ? | 1.64µM* | 1.58µM*
Cc1[nH]c2ccccc2c1NC(=O)CN1CCN(c2cccc(C(F)(F)F)c2)CC1 | i | 18.4µM* | i | ?
CC(C)C(NC(=O)CSCc1ccc([N+](=O)[O-])cc1)C(C)C | i | 8.4% | 18.4µM* | -1.9%
CCc1ccc(-n2c(CCC(=O)O)ccc2-c2ccc(F)cc2)cc1 | i | . | i | .
O=C1NC(Cc2ccccc2)c2nc3ccc(F)cc3c(=O)n2-c2cc3ccccc3cc21 (configuration not stated) | ? | 5.8µM* | 20.6µM* | 5.8µM*
CC(C)[C@H](N)c1nnc(SCc2ccc(Cl)cc2)o1 | i | -24.2% | 16.4µM* | -13.7%
Fc1ccc(NC(=S)Nc2ccc(Cl)cc2Cl)cc1 | ? | -1.2% | i | -2.0%
CCCCCc1ccc(-c2cn(Cc3ccc4c(c3)C(=O)c3ccccc3C4=O)nn2)cc1 | i | . | i | .
COc1ccc(CNC(=O)CSc2nc(-c3ccc(OC)c(OC)c3)cc(C(F)(F)F)n2)cc1 | i | . | i | .
COc1ccc(C(=O)CCN2CCCCCC2)cc1 | ? | ? | ? | 10µM*
COc1ccc([C@H]2C[C@@H](n3cc(C4CC4)nn3)[C@H](O)CN2CC2CCCCC2)cc1 | 16.4µM* | ? | ? | ?
Cn1ccc2c(N3c4ccccc4CCc4ccccc43)cc3c(c21)C1CCC3C1 (configuration not stated) | ? | ? | i | ?
COc1ccc(N2CCN(C(=O)CSc3nc(-c4ccc(C(C)C)cc4)no3)CC2)cc1 | i | . | i | .
CC1CCN2c3cc(Cl)ccc3CC3(C(=O)OC(C)(C)OC3=O)C2C1 (configuration not stated) | i | . | i | .
CC(C)C[C@H]1CN(CCCC[C@H]2CNC(=O)C(=O)N2CCC2CCCCC2)C(=O)C(=O)N1CC1CCCCC1 | i | 10.6% | ? | 1.5%
COc1ccc(NC(=O)CN2C(=O)C(C)Oc3ccccc32)cc1 (configuration not stated) | i | 3.2% | ? | 6.8%
Cc1[nH]c2ccccc2c1/C=C/c1nc2ccccc2c(=O)[nH]1 | ? | ? | ? | 16.4µM*
SMILES | KB-3-1 cytotox | HT1080-NT tox | KB-V1 MDR tox | HT1080 IDH1KD tx
COc1ccc(-c2nn(-c3ccccc3)cc2CNC(C)Cn2cncn2)c(F)c1 (configuration not stated) | i | -1.3% | i | 4.0%
CSc1ccc(C(=O)C2CCCN(C(=O)CCn3cncn3)C2)cc1 (configuration not stated) | i | 9.0% | i | 16.8%
COC(=O)c1ccc(COc2ccc(/C=C(\C#N)c3nc4ccccc4[nH]3)cc2OC)o1 | i | -0.3% | ? | 2.9%
CCSc1oc(-c2ccco2)nc1S(=O)(=O)c1ccc(F)cc1 | i | 3.9% | 16.4µM* | 3.6%
Oc1ccc(Cl)cc1C1C=C(c2ccc3c(c2)OCO3)NC(c2ccc(C(F)(F)F)cc2)N1 (configuration not stated) | ? | . | i | .
CCc1nc2ccc(C(=O)N3CCN(C(C)=O)CC3)cn2c1N(C=O)Cc1ccc(OC)cc1 | i | 17.9% | i | ?
COc1ccccc1N1CCN(C(=O)C2CCN(S(=O)(=O)c3cccs3)CC2)CC1 | i | . | i | .
Cc1cc(C)nc(-n2nc(C)cc2NC(=O)CNC2CCCCC2)n1 | i | -8.3% | i | -3.9%
CCC(=O)N1CCc2cc(S(=O)(=O)CCC(=O)Nc3ccc(Cl)c(C(F)(F)F)c3)ccc21 | i | . | i | .
COc1ccc(OC)c(S(=O)(=O)N2CC=C(c3c(C)n(CC(=O)N4CCCC4)c4ccccc34)CC2)c1 | i | . | i | .
COc1ccc(Cn2c(CCC(=O)Nc3ccccc3)nc3cccnc32)cc1 | i | -27.2% | i | ?
O=C(CSc1nnc(COc2cccc3cccnc23)o1)c1ccc(F)cc1 | i | 10µM* | i | 5.01µM*
CCOC(=O)c1sc(NC(=O)c2cc(-c3ccc(C)cc3)nc3ccccc23)c(C#N)c1C | ? | 16.4µM* | 3.26µM* | ?
COc1c(Cl)cc(C(=O)Nc2cccc(-c3nc4ccccc4[nH]3)c2)cc1Cl | ? | . | 20.6µM* | .
COc1cc(OC)nc(NC(=O)CN2CCN(c3ccc(F)cc3)CC2)n1 | i | 6.3% | 23.1µM* | -8.3%
Cc1ccc(NC(=O)c2ccccc2NS(=O)(=O)c2ccc(Cl)s2)cc1 | 10.3µM* | 20.6µM* | 7.31µM* | ?
CCc1ccc(Nc2nnc(SCC(=O)Nc3cccnc3Cl)s2)cc1 | i | -1.7% | 16.4µM* | 0.0%
COc1ccccc1C(CCNCc1ccc(N(C)C)cc1)c1ccc(OC(C)C)cc1 (configuration not stated) | ? | ? | i | ?
CC1CCCN(Cc2c(O)ccc3c(=O)c(-c4nc5ccccc5s4)c(N)oc23)C1 (configuration not stated) | ? | ? | ? | 18.4µM*
Cc1cc(C)cc(NC(=O)c2cccc(N3CCCS3(=O)=O)c2)c1 | i | . | i | .
CCCCn1nc(C(=O)Nc2ccccc2N2CCCC2)c2ccccc2c1=O | i | 1.9% | 3.66µM* | -0.5%
CNC(=O)c1cc(C(=O)c2ccc(Cl)cc2)c[nH]1 | i | 20.0% | i | 15.1%
CCOC(=O)C1=C[C@@H](CC)N(S(=O)(=O)c2ccc([N+](=O)[O-])cc2)[C@H]1c1ccccc1 | i | 7.2% | i | 3.1%
